Results as given in PubChem BioAssay AID1671190 (National Center for Advancing Translational Sciences (NCATS), 2021).
The campaign covered roughly 580,000 compounds. About 6,100 (1.1%) were called active. Roughly 15% stayed inconclusive and do not appear here. This is one part of a sample in which actives are shown more often than they occur. Calls come from the whole dose curve; as a rule, active = well fitted inhibition curve with a large enough effect; inconclusive = small, poorly fitted or top-dose-only effect, or another doubt; inactive = no such curve, though single readings can be large or run the other way.

Molecular target: Polyunsaturated fatty acid lipoxygenase ALOX12 (Homo sapiens) (UniProt P18054)
Sequence (P18054 whole entry, looked up): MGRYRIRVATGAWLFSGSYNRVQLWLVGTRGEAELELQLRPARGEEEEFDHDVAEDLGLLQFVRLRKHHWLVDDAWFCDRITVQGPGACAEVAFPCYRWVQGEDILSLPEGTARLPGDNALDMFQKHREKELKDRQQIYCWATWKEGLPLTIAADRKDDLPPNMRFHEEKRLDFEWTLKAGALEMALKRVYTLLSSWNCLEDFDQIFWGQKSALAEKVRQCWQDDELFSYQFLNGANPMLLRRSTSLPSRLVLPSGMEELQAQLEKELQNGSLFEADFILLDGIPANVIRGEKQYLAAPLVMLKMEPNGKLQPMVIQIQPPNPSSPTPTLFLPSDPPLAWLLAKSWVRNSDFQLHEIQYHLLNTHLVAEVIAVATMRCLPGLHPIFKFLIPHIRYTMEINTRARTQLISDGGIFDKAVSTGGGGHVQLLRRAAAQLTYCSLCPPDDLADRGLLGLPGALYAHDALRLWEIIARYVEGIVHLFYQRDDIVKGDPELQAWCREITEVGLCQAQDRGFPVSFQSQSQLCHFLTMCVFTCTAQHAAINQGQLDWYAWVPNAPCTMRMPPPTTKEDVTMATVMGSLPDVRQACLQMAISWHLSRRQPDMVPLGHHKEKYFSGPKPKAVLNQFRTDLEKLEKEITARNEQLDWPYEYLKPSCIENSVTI
Assay: Primary qHTS assay for inhibitors of human arachidonate 12S-lipoxygenase (ALOX12): Round 2
Settings: purified 12hLO, xylenol orange hydroperoxide absorbance; series mostly up to 108 µM
Description: Assay Provider: Theodore R. Holman Ph.D. University of California, Santa Cruz, California Human lipoxygenase 12hLO is a member of the closely related lipoxygenase family of enzymes which catalyze the site-specific oxidation of arachidonic acid to various hormone precursor molecules and as such is a candidate for drug development in a variety of disease areas, such as cancer and inflammation. Inhibition of 12hLO activity was screened by utilizing arachidonic acid as a substrate. The extent of hydroperoxide product formation was measured by a secondary chromogenic reaction in which xylenol orange (XO, Sigma-Aldrich, cat. number 39,818-7) reacts with the ferric ions produced from the reaction between the hydroperoxide and ferrous ions. The Fe (III)-XO complex is characterized with red-shifted absorbance at 560 nm. A purified preparation of human 12hLO was supplied by Dr. Holman laboratory, University of California, Santa Cruz.
PROTOCOL TABLE SEQUENCE No. (e.g., 1, 2, 3, etc.); […] (e.g., Cells, Incubation, Reagent, etc.); VALUE; DESCRIPTION 1; Enzyme; 3 uL; 150 nM 12hLO enzyme solution dispensed in 1536-well Greiner black, clear bottom plates. 2; Compound; 23 nL; compounds and controls were added. 3; Incubate; 15 min; room temperature. 4; Substrate; 1 uL; 40 uM arachidonic acid (final concentration). 5; Incubate; 30 min; room temperature. 6; Reagent; 4 uL; Fe-XO solution was added to each well. 7; Incubation; 30 min; room temperature 8; Detector; absorbance; Read 1 at 405 nm absorbance using ViewLux (Perkin-Elmer) CCD imager. 9; Detector; absorbance; Read 2 at 573 nm absorbance using ViewLux (Perkin-Elmer) CCD imager. NOTES (numbers refer to sequence above) 1; 150 nM 12hLO (final concentration) in buffer solution (25 mM Hepes, 0.01% Triton X-100, pH 7.0) was dispensed in columns 1, 2, 5-48. Column 1 is neutral (100% activity). Buffer only was dispensed in columns 3 and 4 as no enzyme negative controls. The plates were covered with metal lids with gas-exchange holes. 2; Compounds were pin transferred via a Kalypsys Pin Tool (Wako USA) in column 5-48. Control compound was transferred in column 2, titration of nordihydroguaiaretic acid (NDGA, Sigma-Aldrich, N5023) with top concentration of 20 mM in DMSO then 1:3 dilution in duplicate. Dilution factor of 23 nL into 4 uL final assay volume. 3; Covered assay plates were incubated for 15 min at room temperature. 4; Substrate was added to start the reaction; 40 uM arachidonic acid (Sigma-Aldrich, St. Louis, MO) was dispensed throughout the plate. 6; Chromogenic detection reagent solution (divalent iron/xylenol orange, Fe-XO) was added to each well: 200 uM xylenol orange, 300 uM ferrous ammonium sulfate prepared freshly in 50 mM sulfuric acid. 8, 9; Two absorbance readouts were obtained at 405 nm and at 573 nm using a ViewLux high-throughput CCD plate imager (Perkin-Elmer). The 573 to 405 (Read 2 / Read 1) absorbance ratio was used to compute reaction progress.
Potency is the fitted concentration of half-maximal effect.

Potency, active:
CNCCC(F)(F)F 15.8 µM
CCS(=O)(=O)NCC1(COc2ccc(C(F)(F)F)cn2)C[C@@H](O)[C@@H](O)C1 (stereo partly specified) 12.6 µM
Cc1cc(NC(=O)CCN2CCN(Cc3ccccc3)CC2)ccc1Br 3.16 µM
CCCCc1c/c(=N\O)oc2cc3occ(C)c3cc12 17.8 µM
NNc1nc2c(Cl)cccc2s1 17.8 µM
S=c1[nH]nc(-c2ccc(Cl)cc2)n1CC1CCCO1 (stereo unspecified) 44.7 µM
Cc1cccc(N2CCN(c3ccc(C(=O)O)cc3NC(=O)c3ccccc3F)CC2C)c1 (stereo unspecified) 50.1 µM
CC1CC(=S)Nc2ccccc2N1Cc1ccccc1 (stereo unspecified) 44.7 µM
O=C(/C=C/c1ccco1)NC1CCC(c2ccccc2)CC1 (stereo unspecified) 7.94 µM
Cc1ccc(-c2csc(C(C#N)=C(O)CN3CCN(C(=O)c4ccco4)CC3)n2)cc1 44.7 µM
COc1ccc(/C(O)=C2\C(=O)C(=O)N(Cc3ccco3)C2c2ccc(OC)cc2OC)cc1 (stereo unspecified) 14.1 µM
Cc1ccc(C)c(C(C)NC(=S)NCc2ccc(Cl)cc2)c1 (stereo unspecified) 31.6 µM

Potency, inactive:
Cc1ccccc1NC(=O)C(C#N)=C1CCCCC1
O=C(NCc1ccccn1)C1CCN(C(=O)c2ccc(C(F)(F)F)cc2)CC1
CN(Cc1ccc(F)cc1F)C(=O)COc1ccc2ccc(=O)oc2c1
COCC1CN(C(C)=O)CC12CCN(C(=O)c1n[nH]c(=O)c3ccccc13)CC2 (stereo unspecified)
Cc1ccc(N2C(=O)C3N=NN(CC(=O)N4N=C(c5cccc6ccccc56)CC4c4ccccc4)C3C2=O)cc1 (stereo unspecified)
CCOC(=O)CN1C(=O)C(O)(CC(=O)c2cccnc2)c2ccccc21 (stereo unspecified)
CCc1c(C)sc(NC(=O)C2c3ccccc3Oc3ccccc32)c1C(=O)OC(C)C
COc1ccc(-c2c(C)c3ccc(OS(C)(=O)=O)cc3oc2=O)cc1
NC(=O)Cc1csc(NC(=O)CCc2ncc(-c3ccc(Cl)cc3Cl)o2)n1
CCCNC(=O)C(C)OC(=O)c1cc(=O)[nH]c2ccccc12 (stereo unspecified)
CCOc1ccccc1N1CCN(c2nc(-c3cccnc3)nc3ccccc23)CC1
O=C(NC1CCN(Cc2ccccc2)C1)c1cc2ccccc2oc1=O (stereo unspecified)
COc1cc(CNCCSc2nnnn2C)ccc1OCc1c(F)cccc1Cl
COc1ccc(COc2ccc(C(=O)O)cc2OC)cc1Br
CCN(CC(=O)Nc1cc(Cl)ccc1C)C(=O)CSCc1ccccc1
CNC(=O)c1nn(CC(=O)NC(C)c2ccccc2)c(=O)c2ccccc12 (stereo unspecified)
CC(C)Cn1cnc2c1c(=O)n(CC(=O)OCc1ccc(F)cc1)c(=O)n2Cc1ccccc1
COCCN1CCCC(c2[nH]ccc2C(=O)NCCc2c[nH]c3ccccc23)C1 (stereo unspecified)
O=C1COc2ccc(Nc3ccccc3F)nc2CN1Cc1ccccc1F
COc1ccc(C(=O)NCc2nnc3cc(-c4nc(C)no4)ccn23)cc1
N#Cc1ccccc1S(=O)(=O)N1CCN(C(=O)c2cc(-c3ccccc3)nn2-c2ccccc2)CC1
CCCCCCCOc1ccc(C(=O)Oc2cncc(Cl)c2)cc1
Cc1ccc(-n2c(C3CCN(C(=O)c4ccoc4)CC3)n[nH]c2=O)cc1
N#Cc1ccccc1COC(=O)c1ccc(Br)cc1
O=c1cc(-c2ccccc2)n2c(SCc3ccccc3)nnc2[nH]1
CCCc1noc(CN2CCN(c3cc(C)nc(C(C)C)n3)CC2)n1
COC(=O)c1ccc(C(=O)OC(C)C(=O)C23CC4CC(CC(C4)C2)C3)cc1 (stereo unspecified)
CCOC(=O)c1ccc(NC(=O)c2c(NCc3cccs3)sc3c2CCCC3)cc1
O=C(CN1CCN(C(=O)CCCc2c[nH]c3ccccc23)CC1)NC1CC1
Clc1ccc(-c2nc(-c3ccc(Br)o3)no2)cc1
COc1ccc(N2CCN(C(=O)CCNC(=O)c3ccc(Br)cc3)CC2)cc1
CCN(CC)c1ccc(NC(=O)CSc2ncnc3ccccc23)cc1
COc1cccc(-c2nc3nc(C)cc(C)n3c2NC2CCCCC2)c1
COc1ccc(C)cc1NC(=O)C(C)N1CCN(S(=O)(=O)Cc2ccccc2)CC1 (stereo unspecified)
O=C(Cc1ccc(F)cc1)N1CCC(n2cc(-c3nc(-c4ccccc4)no3)nn2)CC1
N#Cc1cccc(NC(=S)NCCc2ccccc2)c1
CCCNC(=O)NNC(=O)c1cn(C)c2ccccc12
Cc1ccccc1C(=O)Nc1ccc2c(c1)nc(CCn1ccccc1=O)n2C
COc1cccc(C(=O)Nc2ccc3oc(C)nc3c2)c1
CCOc1ccc(NC(=O)c2ccc(Cl)cc2)c2cccnc12
Cc1c(NC(=S)NC(=O)CCc2ccccc2)c(=O)n(-c2ccccc2)n1C
Cn1c(COc2ccc(Cl)cc2)nnc1SCC(O)COc1ccc(C(C)(C)C)cc1 (stereo unspecified)
O=C(Cc1ccc(Cl)cc1)Oc1ccc2ccccc2c1
Cc1ccc(NC(=O)CCc2nc(C(C)(C)C)no2)nc1
O=C(CCc1c[nH]c2ccccc12)Nc1ccc(F)cc1
COc1ccccc1CNC(=O)c1ncoc1-c1cccc(C)c1
CC(C)(C)CC(C)(C)NCc1ccco1
CN(C)c1ccc(C(=O)NCc2nnc3cc(-c4nc(C5CC5)no4)ccn23)cc1
CN(C)[C@H]1CCCCN(C(=O)CC2CCN(Cc3ccccc3)CC2)C1
CCCCCCc1cc2c3c(c(=O)oc2cc1OCC(=O)C(C)(C)C)CCCC3
CCCOc1ccc(-c2nc(C#N)c(N3CCN(C(=O)c4ccco4)CC3)o2)cc1
Cc1nc2c(c(C)c1CCC(=O)NCCN1CCCC1)c(=O)n(C)c(=O)n2C
O=C(/C=C/c1cccc(F)c1)c1cc2ccccc2oc1=O
Cc1ccc(N(CC(=O)Nc2cc(C)cc(C)c2)S(=O)(=O)c2cccc3nonc23)cc1
